Experimental data published in PubChem BioAssay AID651571 (The Scripps Research Institute Molecular Screening Center, 2012).
The whole screen tested about 1,500 compounds, of which about 1,300 (87%) were called active. Cut-off read from the data, not from the text of the source: active = inhibition above about 9%; inactive = the rest. The set was probably picked from earlier hits. The list is a sample of the results.

test: binders of anti-gp120 antibody PG9, confirmation, biochemical, TR-FRET (AID 651571); conditions: TR-FRET PG9 antibody binding, at 6.7 µM, active compounds read high

Compound	inhibition
Cc1nc2cc(NC(=O)CSc3nc4c(C)cccc4cc3C#N)ccc2s1	46.4% (active)
CCc1ccc(NC(=O)CSc2nnc(-c3cnccn3)n2Cc2ccco2)cc1	22.4% (active)
O=C(Nc1nnc(-c2ccccc2F)s1)c1ccccc1F	38.5% (active)
Cc1cc2c(cc1C)N1C(=O)c3cc4ccccc4cc3NC(=O)C1C(=O)N2 (stereo not drawn)	12.3% (active)
CCOc1ccc2cc(C#N)c(SCC(=O)OC)nc2c1	48.4% (active)
C=CCn1c(=NC(=O)c2cccs2)sc2cc(NC(C)=O)ccc21	9.74% (active)
COCCCNc1nc2c(-c3cccc(C)c3)nnn2c2ccc(Cl)cc12	19.2% (active)
C=CCn1c(=NC(=O)c2ccc(S(=O)(=O)N3CCCC3)cc2)sc2cc(NC(C)=O)ccc21	29.4% (active)
COc1cccc(-c2ccc(C#N)c(SCC(=O)NCCc3ccc(Cl)cc3)n2)c1	7.22% (inactive)
O=C(Oc1ccccc1)Oc1ccc2c(c1)oc(=O)c1ccccc12	46.9% (active)
CC(=O)c1sc(NC(=O)CCCOc2ccccc2C)nc1C	18.4% (active)
CCOC(=O)c1c(C)[nH]c(C(=O)OCC(=O)c2ccc(OC)cc2OC)c1C	45.1% (active)
COc1ccc(-c2csc(NC(=O)c3ccc(N4C(=O)CCC4=O)cc3)n2)cc1OC	15.2% (active)
COc1cccc(-n2c(SCC(=O)c3c[nH]c4ccccc34)nc3ccccc3c2=O)c1	27% (active)
C=CCOc1cccc(C2C(C(=O)c3ccc(C)o3)=C(O)C(=O)N2CCCn2ccnc2)c1 (stereo not drawn)	19.4% (active)
CC(=O)c1sc2nc(SCC(=O)N3CCCCC3)[nH]c(=O)c2c1C	25.6% (active)
COc1ccc(-c2c(C)nn3c(N4CCC(C(=O)N5CCCCC5)CC4)cc(C)nc23)cc1OC	13.9% (active)
O=C1COc2ccc(C(=O)COC(=O)c3ccccc3Cl)cc2N1	24.8% (active)
CCn1nnc2cc(C(=O)Nc3ccc(C(=O)OC(C)C)cc3)ccc21	25.6% (active)
CC1(C)Cc2ccccc2-c2[nH]c(=S)[nH]c(=O)c21	9.89% (active)
Fc1cc(F)c2nc(Nc3nc4c(F)cccc4s3)sc2c1	9.6% (active)

Compound	inhibition
Cc1cc(C)cc(NC(=O)C2CCCN(S(=O)(=O)c3ccc4[nH]c(=O)ccc4c3)C2)c1 (stereo not drawn)	23.8% (active)
N#Cc1c(N)nc2c3c(sc(=N)c2c1N)NC(=O)CC3c1ccccc1Cl (stereo not drawn)	24.9% (active)
COC(=O)C1=C(C)N(Cc2ccccc2C(F)(F)F)C(=NCc2ccc(OC)cc2)NC1c1cccc(C(F)(F)F)c1 (stereo not drawn)	6.91% (inactive)
COc1ccc(CC(=O)Nc2ccc(-c3nnc(-c4ccccc4)o3)cc2)cc1	18.3% (active)
CCOc1ccc(C(=O)COC(=O)c2ccc(-n3cnnn3)cc2)cc1	27.8% (active)
Cc1nc2nc(SCC(=O)c3ccccc3)[nH]c2cc1Br	28.4% (active)
O=C(N=C1SC2CS(=O)(=O)CC2N1Cc1ccccc1)c1ccccc1 (stereo not drawn)	34.1% (active)
O=C(NCc1ccc(Cl)cc1)c1cc2c(nc3sccn32)s1	17.8% (active)
CC(=O)c1cc(C#N)c(SCC(=O)Nc2nccs2)nc1C	27.5% (active)
Cc1ccc(-n2c(SCC(=O)NCCC3=CCCCC3)nc3n[nH]c(C)c3c2=N)cc1Cl	22.1% (active)
N#Cc1ccccc1Sc1ccccc1C(=O)OCC(=O)NC1CCCCC1	27.3% (active)
Cc1cccc(Nc2nc3c(S(=O)(=O)c4ccccc4)nnn3c3ccccc23)c1C	41.2% (active)
O=C(O)CCCCCNc1ncnc2ccc(Br)cc12	28.1% (active)
COC(=O)c1ccc(NC(=S)Nc2cccc(C)n2)cc1	11% (active)
N#Cc1ccccc1NC(=O)c1cccc(COc2ccc(Cl)cc2Cl)c1	15.1% (active)
O=C(COC(=O)c1ccc2c(c1)OCCO2)NCc1ccccc1Cl	29.8% (active)
O=C(Nc1cccc(S(=O)(=O)Nc2ccc(Cl)cc2)c1)c1ccc2c(c1)OCCO2	23.1% (active)
COc1ccc(CCNC(=O)CSc2nc(-c3ccc(OC)c(OC)c3)ccc2C#N)cc1	26% (active)
Cc1ccc(-c2cc(C(=O)NCc3cn(C)nc3C)c3cc(Br)ccc3n2)cc1	18.5% (active)
CCOc1cc2ccccc2cc1C(=O)Nc1ccccn1	12.1% (active)
CCCc1nc(SCC(=O)Nc2ccc(S(=O)(=O)N(C)C)cc2)c2ccccc2n1	34.5% (active)

Compound	inhibition
COc1ccc(Cl)cc1NC(=O)Cn1nc(-c2ccc(C)cc2)n(C)c1=S	12.2% (active)
CCCCNC(=O)CSc1nc2n[nH]c(C)c2c(=N)n1-c1cccc(Cl)c1C	38.3% (active)
COc1cccc(NS(=O)(=O)c2ccc3[nH]cc(C(=O)NCCCOC(C)C)c(=O)c3c2)c1	18.6% (active)
N#Cc1c(-c2cccs2)nc(SCC(=O)c2ccc(Br)cc2)[nH]c1=O	29.8% (active)
N#C/C=C1\Sc2ccccc2C(=O)N1CC(=O)N1CCN(S(=O)(=O)c2ccccc2)CC1	22.1% (active)
O=C(Nc1c(Br)cc2c(c1Br)Cc1cc([N+](=O)[O-])ccc1-2)C(Cl)Cl	51.1% (active)
CCCOc1ccc(C2C(C(=O)c3ccc(C)o3)=C(O)C(=O)N2CCCn2ccnc2)cc1 (stereo not drawn)	53% (active)
S=c1[nH]c2ccccc2c2ccccc12	14.6% (active)
O=C1C(=O)N(CCN2CCOCC2)C(c2cccc(Cl)c2)/C1=C(/O)c1ccc2c(c1)OCO2 (stereo not drawn)	26.7% (active)
Cc1cc(Br)ccc1NC(=O)c1sc2ncn(CC(=O)N3CCN(c4ccccn4)CC3)c(=O)c2c1C	5.44% (inactive)
CCOc1cccc(NC(=O)Cn2nc(-c3ccc4c(c3)OCCO4)ccc2=O)c1	14.5% (active)
COCCNC(=O)c1cc2c(Br)ccc(Br)c2nc1N	16.4% (active)
Cc1ccc(-n2ncc3c(=O)n(-c4ccc(C)c(C)c4)c(-c4ccco4)nc32)cc1	8.17% (inactive)
Cn1c(=S)sc2ccc3ccccc3c21	11.9% (active)
O=C(O)CCC(=O)Nc1nc2ccc([N+](=O)[O-])cc2s1	5.06% (inactive)
O=C(C1=C(O)C(=O)N(Cc2ccccc2)C1c1ccco1)c1ccco1 (stereo not drawn)	31.8% (active)
CCn1c(SCC(=O)Nc2cccc(F)c2)nnc1-c1cc2cc(Br)ccc2o1	40.1% (active)
CC(C)OCCCNC(=O)c1cc(Sc2ccc(F)cc2)nc2ccccc12	25.9% (active)
COc1ccc(-n2nnnc2-c2nc3ccccc3s2)cc1	30.8% (active)
Cc1c(-c2ccccc2)nc(N)c(C#N)c1-c1cccs1	18.6% (active)
Cc1nc(-c2ccccc2)sc1-c1nc(-c2ccccc2)ncc1S(=O)(=O)c1ccccc1	8.54% (inactive)
